TRPML1 ag = activates the human TRPML1 channel; Q9GZU1; TRPML1-expressing cells, Ca2+ dye fluorescence, FDSS; activation, % (no concentration beside the values); 0.12% of 410,000 active; AID 624414; in the data active = activation above about 50%; also: 0% is about no effect
Target sequence (Q9GZU1 whole entry, looked up): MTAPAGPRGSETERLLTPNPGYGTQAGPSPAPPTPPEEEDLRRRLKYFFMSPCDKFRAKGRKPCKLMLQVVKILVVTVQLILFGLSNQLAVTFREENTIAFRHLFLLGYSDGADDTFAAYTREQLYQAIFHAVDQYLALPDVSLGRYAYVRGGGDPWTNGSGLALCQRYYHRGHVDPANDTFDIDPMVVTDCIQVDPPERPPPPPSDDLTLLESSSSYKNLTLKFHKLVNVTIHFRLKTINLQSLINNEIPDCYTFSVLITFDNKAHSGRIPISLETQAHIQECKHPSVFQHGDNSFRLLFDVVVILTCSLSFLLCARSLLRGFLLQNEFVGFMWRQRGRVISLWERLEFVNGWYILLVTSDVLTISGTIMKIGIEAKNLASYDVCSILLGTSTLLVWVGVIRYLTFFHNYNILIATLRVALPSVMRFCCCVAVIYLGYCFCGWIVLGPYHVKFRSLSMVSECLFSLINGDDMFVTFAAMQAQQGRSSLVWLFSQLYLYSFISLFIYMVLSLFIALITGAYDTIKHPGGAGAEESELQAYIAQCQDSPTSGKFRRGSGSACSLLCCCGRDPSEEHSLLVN
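Agonist activity was taken from a 110 s kinetic Ca2+ dye read on the FDSS after pinning compounds onto TRPML1-DL cells. The cells were seeded at 1,500/well with Tet inducer, incubated about 16 h, then dye-loaded at room temperature.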
D3 ag = activates the human D3 dopamine receptor; P35462; D3R DiscoveRx beta-arrestin cells, luminescence, 90 min; max activation, %; 0.58% of 410,000 active; AID 652048; in the data active = max activation above about 30%; also: 0% is about no effect
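Agonist mode: compounds and dopamine controls were applied to plated cells for 90 min at 37 degrees C after an overnight attachment at 1500 cells/well. Luminescent read-out followed 30 - 60 minutes at room temperature with DiscoveRx detection reagent.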
TRPML1 blocker = human mucolipin-1 channel inhibition; Q9GZU1; TRPML1-inducible cells, Ca2+ dye fluorescence, FDSS; hits give low values; inhibition of EC80 agonist-evoked calcium signal; activity change, negative = inhibition, % (test concentration not listed); 0.02% of 390,000 active; in the data active = activity change below about -50%;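 also: stimulus is agonist 54-4 at its EC80 concentration; % is scaled to controls: 0 for no effect and ±100 for the full control effect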
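Calcium fluorescence in TRPML1-DL cells induced overnight with Tet: a 110 s read after compound pin addition, then a 110 s antagonist read after challenge with 54-4 at 4 uM final (EC80).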
DRD3 antagonist = antagonists of human D3 dopamine receptor. P35462. D3R cells, DiscoveRx beta-arrestin luminescence, antagonist mode; hits give low values. max response, negative = inhibition, %. 2.5% of 360,000 active; in the data active = max response below about -50%; also: % is scaled to controls: 0 for no effect and ±100 for the full control effect
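Cells plated overnight at 1500 cells/well, then exposed to library compounds with dopamine controls for 90 minutes at 37 degrees C. DiscoveRx reagent added for 30–60 minutes at room temperature; luminescence read, quantitative HTS format.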
* marks the source's active call; other numbers are inactive results. This is a sample that favours compounds with a hit; in the whole collection about 2.9% have one here.

Results for NC(=O)C1(N2CCCCC2)CCN(CCCC(=O)c2ccc(F)cc2)CC1 ?
D3 ag: -23

Results for Cc1ccc(OCCCCCCN2CCNCC2)c(Br)c1 ?
TRPML1 ag: 1; D3 ag: -14; TRPML1 blocker: 2; DRD3 antagonist: -4

How did N#Cc1ccsc1NC(=O)c1cnccn1 do in these assays?
TRPML1 ag: 0; D3 ag: -3; TRPML1 blocker: 2; DRD3 antagonist: -52*

Results for O=C(CC1(O)C(=O)N(CCc2ccccc2)c2ccc(Br)cc21)c1ccccc1O (stereo not given) ?
TRPML1 ag: 0; D3 ag: -21; TRPML1 blocker: -23

What do the screens show for `Nc1nc(NCc2ccc(Cl)cc2)c2[nH]cnc2n1`?
TRPML1 ag: 0

Results for OCCC1CN(Cc2ccc(C(F)(F)F)cc2)CCN1Cc1ccccc1 (stereo not given) ?
TRPML1 ag: 0; D3 ag: -28; TRPML1 blocker: -19; DRD3 antagonist: -27

What do the screens show for `Cc1sc2ccccc2[n+]1CCC[n+]1c(C)sc2ccccc21`?
TRPML1 ag: 0

How did CCN1CCCC1CNC(=O)c1cc(S(N)(=O)=O)ccc1OC (stereo not given) do in these assays?
TRPML1 ag: 0; TRPML1 blocker: 10; DRD3 antagonist: -98*

What do the screens show for `CC1CC(C)CN(C(=O)/C(=C\c2ccccc2)c2ccccc2)C1` (stereo not given)?
TRPML1 ag: 1; D3 ag: 2; TRPML1 blocker: 58; DRD3 antagonist: 0

What do the screens show for `COC(=O)c1[nH]c2ccccc2c1NC(=O)Oc1ccccc1`?
TRPML1 ag: 0; D3 ag: -2; TRPML1 blocker: -1; DRD3 antagonist: -52*

What do the screens show for `COc1ccc(N2C(=O)c3cccc4c(N(C)CCO)ccc(c34)C2=O)cc1`?
TRPML1 ag: inconclusive; D3 ag: -4; TRPML1 blocker: 3; DRD3 antagonist: 0

How did COC(=O)[C@@]12C[C@@H](CC(=O)N3CCOCC3)C(=O)N(Cc3ccc4c(c3)OCO4)C1=CCC(C)(C)C2 do in these assays?
D3 ag: 35*; DRD3 antagonist: inconclusive

How did O=C1c2ccccc2NC(c2ccc3c(c2)OCO3)N1Cc1ccco1 (stereo not given) do in these assays?
TRPML1 ag: 0

How did CCN(CC)S(=O)(=O)c1ccc(OC)c(NC(=O)c2ccc([N+](=O)[O-])cc2)c1 do in these assays?
TRPML1 ag: 1; D3 ag: -6; TRPML1 blocker: 68; DRD3 antagonist: -17

How did CCOc1ccccc1N1CC(c2nc3ccccc3n2CCOc2ccccc2OC)CC1=O (stereo not given) do in these assays?
TRPML1 ag: 5; D3 ag: -2; TRPML1 blocker: 7

Results for Nc1ncnc2c1ncn2[C@@H]1O[C@H](CCC(=O)NCc2ccccc2)[C@@H](O)[C@H]1O ?
TRPML1 ag: 0; D3 ag: -10; DRD3 antagonist: -93*

Results for COc1ccc(C(=O)N/N=C/c2sc3ccccc3c2O)cc1 ?
TRPML1 ag: 7; D3 ag: -17; TRPML1 blocker: 8; DRD3 antagonist: -51*

How did COc1cc(/C=C(\C#N)C(=O)NCC2CCCO2)ccc1OCCC(C)C (stereo not given) do in these assays?
TRPML1 ag: 52*; D3 ag: 2; TRPML1 blocker: -19; DRD3 antagonist: -10

How did Cc1nn(-c2ccccc2)c2sc(C(=O)NCCN3CCOCC3)cc12 do in these assays?
TRPML1 ag: 3; D3 ag: 3; TRPML1 blocker: 10; DRD3 antagonist: -71*

How did Oc1ccc(Cl)cc1CNCc1ccc(Cl)nc1 do in these assays?
TRPML1 ag: 5; D3 ag: -62; TRPML1 blocker: 9; DRD3 antagonist: -65*

How did Cc1ccc(C(C)C)c(OCC(=O)NCC2(N(C)C)CCCCC2)c1 do in these assays?
TRPML1 ag: 2; D3 ag: -8; TRPML1 blocker: 15

Results for CCOC(=O)CNS(=O)(=O)c1ccc2c3c(cccc13)C(=O)N2CC ?
TRPML1 ag: 0; D3 ag: 3; TRPML1 blocker: 23; DRD3 antagonist: 7

What do the screens show for `Nc1cc(=O)[nH]c(=S)[nH]1`?
TRPML1 ag: 0

How did O=C(NC1CC2CCCC(C1)N2Cc1ccccc1)C1CCCCC1 (stereo not given) do in these assays?
TRPML1 ag: 0; D3 ag: -5; TRPML1 blocker: -3; DRD3 antagonist: -65*

Results for CCc1nc2c(OCc3ccc(Cl)cc3)cccn2c1N(C)C(=O)c1ccco1 ?
TRPML1 ag: 1; D3 ag: -16; DRD3 antagonist: -51*

How did Cc1ccc(SC2=C(Sc3ccc(C)cc3)C(=O)c3ccccc3C2=O)cc1 do in these assays?
TRPML1 ag: 0; D3 ag: -18; TRPML1 blocker: 2; DRD3 antagonist: -114*

Results for COc1cc(NC(=O)Cn2c(=O)ccc3cc(S(=O)(=O)N4CCCC4)ccc32)cc(OC)c1 ?
TRPML1 ag: 1; D3 ag: 3; TRPML1 blocker: 4

Results for Cc1cc(/C=C/c2nc3ccccc3s2)ccc1N(C)C ?
TRPML1 ag: 1

What do the screens show for `CCc1nc2c(OCc3ccc(F)c(F)c3)cccn2c1N(C)C(=O)CC(C)C`?
TRPML1 ag: -1; D3 ag: 5; DRD3 antagonist: 18

How did CCCCS/C(N)=N/N=C/c1ccccc1O do in these assays?
TRPML1 ag: 2; D3 ag: -3; TRPML1 blocker: -10; DRD3 antagonist: -50*

How did Cc1cc(C)n(-c2nc(SCCN(C)C)c3c4c(sc3n2)CCCC4)n1 do in these assays?
TRPML1 ag: 0; D3 ag: -16; TRPML1 blocker: 1; DRD3 antagonist: -71*

Results for CC(C)Cn1c(=S)[nH]c2ccccc2c1=O ?
TRPML1 ag: 0; D3 ag: 1; TRPML1 blocker: 2; DRD3 antagonist: 4

Results for COc1ccc(C(=O)OCc2c(-c3ccccc3)ncc3ccccc23)cc1 ?
TRPML1 ag: 2; D3 ag: -28; TRPML1 blocker: -8; DRD3 antagonist: -50*

How did NNc1nc(Nc2ccc([N+](=O)[O-])cc2)nc(N2CCCCCC2)n1 do in these assays?
D3 ag: -25; DRD3 antagonist: -52*

How did COC(=O)c1cc2c([nH]c1=O)CC(c1ccccc1)CC2=O (stereo not given) do in these assays?
TRPML1 ag: -1

What do the screens show for `O=[N+]([O-])c1c(Nc2cccc(O)c2)cc(Cl)c2nonc12`?
TRPML1 ag: 0; D3 ag: -29; TRPML1 blocker: 21; DRD3 antagonist: -131*

What do the screens show for `CC(=O)C1=C(c2ccccc2)N(C(C)=O)n2c(nnc2C2CCCCC2)S1`?
TRPML1 ag: 0; D3 ag: -4; TRPML1 blocker: -9

How did O=C(O)c1ccc(S(=O)(=O)c2ccc3c(c2)C(=O)N(NC(=O)c2ccncc2)C3=O)cc1 do in these assays?
TRPML1 ag: 1; D3 ag: -3; TRPML1 blocker: 26; DRD3 antagonist: -56*
